# Records with an inconclusive call do not appear. Where a call stands in place of a potency, no number is given. Active and inactive are the calls of the source. Unless noted, the call rests on the fitted dose curve; in most records, active means well fitted curve in the direction sought with a large enough effect; inconclusive means small, poorly fitted or top-dose-only effect, or another doubt; inactive means no such curve, though single readings can be large; an effect the other way counts as inactive or inconclusive.
# Columns and labels:
# [1] = HTS Assay for Allosteric Antagonists of the Human D2 Dopamine Receptor: Hit Validation in HTRF (AID 624455); further: potency means the concentration at half of the fitted maximal effect;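 further: stable D1 dopamine receptor cell line scored for blocking the D1 response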
# Procedure, shortened: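 Signal from an HTRF read-out in D1-expressing stable cells gave hit activity as inhibition of the D1 response.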
# [2] = Cytotoxicity counterscreen for NFkB agonists and antagonists (AID 624476);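 further: cells exposed to compound for 48 hours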; further: potency means the concentration at half of the fitted maximal effect
# [3] = qHTS Assay for Identification of Small Molecule Agonists for NFkB Signaling Pathway. (AID 624478);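 further: compounds tested together with TNF alpha at its EC50 of 10 pM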
# Procedure, shortened: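 Cells carrying an NFkB response element-driven beta-lactamase gene are co-treated with compound and 10 pM TNF alpha for 5 h, and reporter activity is then read as 460 and 530 nm fluorescence.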
# [4] = qHTS Assay for Identification of Small Molecule Antagonists for NFkB Signaling Pathway. (AID 624479; calls by dose curve;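 further: pathway stimulated with TNF alpha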; further: potency means the concentration at half of the fitted maximal effect)
# [5] = Cell Proliferation Assay against the TMD8 Cell Line (AID 651645); details: TMD8 DLBCL cell line proliferation/viability; at 46.1 µM (top of the series) unless noted;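 further: cells exposed to compound for 48 h before reading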
# Procedure, shortened: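 Luminescent ATP read-out (CellTiter-Glo, 15 min RT) after 48 h compound exposure of log-growing TMD8 cells at 37C; percent activity scaled between DMSO as 100% and 9.2 uM bortezomib final as 0%.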
# [6] = Cell Proliferation Assay against the HBL1 Cell Line (AID 651646); details: HBL1 DLBCL cells; at 46.1 µM (top of the series) unless noted;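 further: cells exposed to compound for 48 h before reading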
# Procedure, shortened: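 500 log-phase HBL1 cells per well in phenol red-free RPMI with 5% FBS were treated with compounds for 48 h at 37 °C, 5% CO2. Viability was read by CellTiter-Glo luminescence, normalized to DMSO (100%) and 9.2 uM bortezomib final (0%).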
# [7] = Cell Proliferation Assay against the TMD8 Cell Line (Caspase readout at 16 hrs) (AID 651712)
# Procedure, shortened: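 TMD8 cells (500/well) in phenol-red-free RPMI with glutamine, 5% FBS, were exposed to compounds for 16 h at 37 °C. Caspase 3/7 activation was read by Caspase-Glo luminescence; percent activity normalised to DMSO (0%) and 9.2 uM bortezomib final (100%).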
# [8] = Cell Proliferation Assay against the TMD8 Cell Line (Caspase readout at 8 hrs) (AID 651713)
# Procedure, shortened: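 Percent activity derived from Caspase-Glo signal, DMSO set to 0% and bortezomib (9.2 uM final) to 100%. TMD8 cells were exposed to compound for 8 h in RPMI with 5% FBS.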
# [9] = qHTS assay for small molecule agonists of the antioxidant response element (ARE) signaling pathway (AID 651741; active means well fitted activation curve with a large enough effect in the signal ratio; the % refers to the signal ratio)
# Procedure, shortened: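 ARE-bla HepG2 cells (beta-lactamase reporter under ARE control) were plated at 2,000 cells/well, preincubated 5 h at 37 C/5% CO2, then treated with DMSO-dissolved compounds for 16 h at 37 C; LiveBLAzer B/G FRET substrate added, fluorescence read after 2 h at room temperature.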
# [10] = qHTS assay for small molecule activators of the p53 signaling pathway (AID 651743; active means well fitted activation curve with a large enough effect in the signal ratio, not every such curve was filed as active; the % refers to the signal ratio); details: HCT-116 p53RE-bla, beta-lactamase FRET ratio, 16 h; activation: stronger effect = higher value
# Procedure, shortened: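 p53RE-bla HCT-116 cells with a stably integrated beta-lactamase reporter under p53 response elements were plated, rested 5 hours at 37 C/5% CO2, then exposed to compounds in DMSO for 16 hours at 37 C. LiveBLAzer B/G FRET substrate was read after 2 hours at room temperature.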
smiles,measurement,setting,value
O=c1[nH]cnc2[nH]ncc12,Potency,[1],inactive
CCN(CC)CCCC(C)Nc1ccnc2cc(Cl)ccc12 (centres undefined),Potency,[1],inactive
Nc1nc2c(ncn2COCCO)c(=O)[nH]1,Potency,[1],inactive
Cc1ccc(N(CC2=NCCN2)c2cccc(O)c2)cc1,Potency,[1],inactive
O=C(Nc1nc2ccccc2n1CCN1CCOCC1)c1cccc([N+](=O)[O-])c1,Potency,[1],inactive
same,Potency,[2],inactive
same,outcome,[3],inactive
same,Potency,[4],2.66 µM (active)
same,viability (% of control),[5],77.2%
same,"viability, percent of control",[6],89.4%
same,Potency,[7],inactive
N=c1nc(N2CCCCC2)cc(N)n1O,Potency,[1],inactive
CC(C)(C)NCC(O)c1ccc(O)c(CO)c1 (centres undefined),Potency,[1],inactive
CC(C[N+](C)(C)C)OC(N)=O (centres undefined),Potency,[1],inactive
NCCCC(N)(C(=O)O)C(F)F (centres undefined),Potency,[1],inactive
C1COC(NC(C2CC2)C2CC2)=N1,Potency,[1],inactive
O=c1n(CCCN2CCN(c3cccc(Cl)c3)CC2)nc2ccccn12,Potency,[1],inactive
CC(C)NCC(O)COc1ccc(COCCOC(C)C)cc1 (centres undefined),Potency,[1],inactive
OC(CCN1CCCCC1)(c1ccccc1)C1CC2C=CC1C2 (centres undefined),Potency,[1],inactive
OC(CN1CCC(Cc2ccc(F)cc2)CC1)c1ccc(Cl)cc1 (centres undefined),Potency,[1],inactive
same,Potency,[2],inactive
same,outcome,[3],inactive
same,Potency,[4],inactive
same,viability (% of control),[5],74%
same,"viability, percent of control",[6],66.4%
same,Potency,[7],inactive
same,Potency,[8],inactive
NC[C@H](O)c1ccc(O)c(O)c1,Potency,[1],0.291 µM (active)
Nc1ccc(S(=O)(=O)Nc2ccnn2-c2ccccc2)cc1,Potency,[1],inactive
NNCCc1ccccc1,Potency,[1],inactive
Cc1[nH]c(=O)c(C#N)cc1-c1ccc2nccn2c1,Potency,[1],inactive
same,Potency,[2],inactive
same,Potency,[4],inactive
same,viability (% of control),[5],104%
same,"viability, percent of control",[6],78.9%
same,Potency,[7],inactive
same,Potency,[8],inactive
Nc1nc2ccc(OC(F)(F)F)cc2s1,Potency,[1],inactive
same,Potency,[2],inactive
same,outcome,[3],inactive
same,Potency,[4],inactive
same,"viability, percent of control",[6],50.6%
same,Potency,[7],inactive
same,Potency,[8],inactive
C[C@]12CCC(=O)C=C1CC[C@@H]1[C@@H]2[C@@H](O)C[C@@]2(C)[C@H]1CC[C@]2(O)C(=O)CO,Potency,[1],inactive
same,Potency,[2],inactive
same,outcome,[3],inactive
same,Potency,[4],inactive
same,viability (% of control),[5],65.6%
same,"viability, percent of control",[6],39.1%
same,Potency,[7],inactive
same,Potency,[8],inactive
CCC(C)N(C)C(=O)c1cc2ccccc2c(-c2ccccc2Cl)n1 (centres undefined),Potency,[1],inactive
same,Potency,[2],inactive
same,Potency,[4],inactive
same,viability (% of control),[5],65.6%
same,"viability, percent of control",[6],90%
same,Potency,[8],inactive
CCOC(=O)C1=C[C@]2(CC)CCCN3CCc4c(n1c1ccccc41)[C@@H]32,Potency,[1],inactive
CC(C)(Sc1ccc(CCN(CCCCC2CCCCC2)C(=O)NC2CCCCC2)cc1)C(=O)O,Potency,[1],inactive
same,Potency,[2],23.5 µM (active)
same,outcome,[3],inactive
same,Potency,[4],21.1 µM (active)
same,viability (% of control),[5],92.1%
same,"viability, percent of control",[6],13.8%
same,Potency,[7],inactive
same,Potency,[8],inactive
O=C1CCc2cc(OCCCCc3nnnn3C3CCCCC3)ccc2N1,Potency,[1],inactive
CN1CCN(CCCN2c3ccccc3Sc3ccc(C(F)(F)F)cc32)CC1,Potency,[1],inactive
Cc1cnc(NC(=O)C2=C(O)c3ccccc3S(=O)(=O)N2C)s1,Potency,[1],inactive
Cc1oncc1C(=O)Nc1ccc(C(F)(F)F)cc1,Potency,[1],inactive
same,Potency,[2],inactive
same,outcome,[3],inactive
same,Potency,[4],inactive
same,viability (% of control),[5],54%
same,"viability, percent of control",[6],84%
same,Potency,[7],inactive
same,Potency,[8],inactive
Cc1cccc(-c2[nH]c(C(C)(C)C)nc2-c2ccc3nccnc3c2)n1,Potency,[1],inactive
same,Potency,[2],inactive
same,outcome,[3],inactive
same,Potency,[4],inactive
same,viability (% of control),[5],34%
same,"viability, percent of control",[6],100%
same,Potency,[7],inactive
same,Potency,[8],inactive
CC(C)C[C@H](NC(=O)[C@@H](O)[C@H](N)Cc1ccccc1)C(=O)O,Potency,[1],inactive
same,Potency,[2],inactive
same,outcome,[3],inactive
same,Potency,[4],inactive
same,viability (% of control),[5],89.3%
same,"viability, percent of control",[6],106%
same,Potency,[7],inactive
same,Potency,[8],inactive
CCOC(=O)N1CCC(=C2c3ccc(Cl)cc3CCc3cccnc32)CC1,Potency,[1],inactive
N[C@@H]1CONC1=O,Potency,[1],inactive
Cc1cn[nH]c1,Potency,[1],inactive
Clc1cccc(Cl)c1NC1=NCCN1,Potency,[1],inactive
CCCCNc1cc(C(=O)O)cc(S(N)(=O)=O)c1Oc1ccccc1,Potency,[1],inactive
CCn1cc(C(=O)O)c(=O)c2cc(F)c(N3CCNC(C)C3)c(F)c21 (centres undefined),Potency,[1],inactive
CNCc1ccc(-c2[nH]c3cc(F)cc4c3c2CCNC4=O)cc1,Potency,[2],inactive
same,outcome,[3],inactive
same,Potency,[4],21.1 µM (active)
same,viability (% of control),[5],79.6%
same,"viability, percent of control",[6],73.9%
NC(=O)c1ccc(-c2nc(-c3ccc4c(c3)OCO4)c(-c3ccccn3)[nH]2)cc1,Potency,[2],inactive
same,outcome,[3],inactive
same,Potency,[4],inactive
same,viability (% of control),[5],92.5%
same,"viability, percent of control",[6],121%
same,Potency,[7],inactive
same,Potency,[8],inactive
CC(c1cc2ccccc2s1)N(O)C(N)=O (centres undefined),Potency,[2],inactive
same,outcome,[3],inactive
same,Potency,[4],inactive
same,viability (% of control),[5],92.3% [at 92.2 µM]
same,"viability, percent of control",[6],96.2% [at 92.2 µM]
same,Potency,[7],inactive
same,Potency,[8],inactive
CCCC(CCC)C(=O)O,Potency,[1],inactive
same,Potency,[9],inactive
O=C1CCC(N2C(=O)c3ccccc3C2=O)C(=O)N1 (centres undefined),Potency,[1],inactive
same,Potency,[9],inactive
same,activation,[10],-2.08% (inactive)
Cc1n[nH]c(C)c1Cc1sc2c(c1C(=O)N1C[C@H](O)CO1)c(=O)n(C)c(=O)n2CC(C)C,Potency,[2],inactive
same,outcome,[3],inactive
same,Potency,[4],inactive
same,viability (% of control),[5],68.3%
same,"viability, percent of control",[6],76%
same,Potency,[7],inactive
same,Potency,[8],inactive
NS(=O)(=O)c1cc2c(cc1Cl)NC=NS2(=O)=O,Potency,[1],inactive
same,Potency,[9],inactive
same,activation,[10],-2.13% (inactive)
CNC[C@H](O)c1cccc(O)c1,Potency,[1],1.84 µM (active)
same,Potency,[9],inactive
Cc1[nH]c(=O)c(C#N)cc1-c1ccncc1,Potency,[1],inactive
same,Potency,[9],inactive
same,activation,[10],-6.25% (inactive)

# Reference: PubChem BioAssay (NCATS)
